Screening data: PubChem, several laboratories
Sampled rows, rich in hits. Any-hit rate of the full collection: about 4%.
Mtb UGM inh = M. tuberculosis UGM enzyme inhibitors, primary screen, biochemical, fluorescence polarization, single point; UDP-galactopyranose mutase (Mycobacterium tuberculosis (strain ATCC 25618 / H37Rv)), …; 320,000 compounds, 0.06% hits; purified UGM, fluorescence polarization probe displacement; inhibition, % at 10 µM; in the data active = inhibition above about 10%, passing the limit was not always enough
GDH-TPI counter = GDH-TPI coupling enzyme inhibitors, primary screen, artefact control for M. tuberculosis FBA inhibitor project, biochemical, absorbance, full deck. GDH-TPI coupled enzyme counterscreen, NADH absorbance. inhibition, % at 4.8 µM. AID 588335, 2011. 360,000 compounds, 1.2% hits; in the data active = inhibition above about 30%;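 note: 0% = DMSO wells and 100% = wells lacking the enzyme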
Rv3671c inh = Rv3671c serine protease inhibitors, primary screen, biochemical, fluorescence polarization, M. tuberculosis H37Rv | P9WHR9 | inhibition, % at 5.96 µM | 320,000 compounds, 0.048% hits | AID 2606, 2010; in the data active = inhibition above about 38%;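 note: extracellular domain of Rv3671c used as enzyme; 0% = enzyme with DMSO and 100% = no enzyme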
Target sequence (P9WHR9 whole entry, looked up, the tested form may be a part): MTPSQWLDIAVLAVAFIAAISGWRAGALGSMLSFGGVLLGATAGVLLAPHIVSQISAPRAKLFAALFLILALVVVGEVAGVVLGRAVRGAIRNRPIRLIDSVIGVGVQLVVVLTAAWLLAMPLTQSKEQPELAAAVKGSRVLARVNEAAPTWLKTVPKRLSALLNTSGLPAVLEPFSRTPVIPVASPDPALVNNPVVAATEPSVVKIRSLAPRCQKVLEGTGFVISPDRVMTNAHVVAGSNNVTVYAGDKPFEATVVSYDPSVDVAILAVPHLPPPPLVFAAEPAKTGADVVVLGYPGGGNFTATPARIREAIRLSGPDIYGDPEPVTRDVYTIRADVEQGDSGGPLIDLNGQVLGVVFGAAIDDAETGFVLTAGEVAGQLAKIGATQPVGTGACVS
Mtb betalactam = beta-lactam sensitization of Mtb H37Rv, H37Rv; 330,000 compounds, 0.27% hits; inhibition, % at 25 µM; M. tuberculosis H37Rv growth with meropenem, percent inhibition;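 note: growth measured after seven days incubation then overnight dye step; 0% = bacteria only wells and 100% = bacteria with antibiotic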
Mtb FBA inh = Mtb FBA enzyme inhibitors, primary screen, biochemical, fluorescence, strain H37Rv. Fructose-bisphosphate aldolase (Mycobacterium tuberculosis (strain ATCC 25618 / H37Rv)), …. purified M. tuberculosis FBA, fluorescence read-out. inhibition, % at 1 µM. 360,000 compounds, 2.3% hits; in the data active = inhibition above about 27%;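 note: 0% = vehicle and 100% = reference inhibitor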
RecA intein inh = Mtb RecA intein splicing inhibitors, primary screen, biochemical, fluorescence, HTS | cell-free RecA intein splicing | inhibition, % (concentration not given with the values) | 290,000 compounds, 0.75% hits; in the data active = inhibition above about 30%;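 note: 0% = vehicle wells and 100% = reference inhibitor control wells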
GFP chromo cs = counter-screen: blocks GFP chromophore formation, dose response, counter-screen, biochemical, fluorescence, homogeneous | shares compounds with RecA intein inh | cell-free GFP chromophore formation | 2,100 compounds, 83% hits | EC50, µM | AID 434968, 2010
* hit, by the source's call. Unless noted, the rule behind the calls is not given here.

Screening CCC(=O)Nc1c(C)nn(C(=O)CC)c1C returned Mtb UGM inh -1, GDH-TPI counter 5, Rv3671c inh -6, Mtb betalactam -1, Mtb FBA inh 1, RecA intein inh 57* and GFP chromo cs >38.
`Cc1nn(-c2ccccc2)c2c1C(c1ccc(F)cc1F)C(C#N)=C(N)O2` (stereo unspecified) gave Mtb UGM inh -3, GDH-TPI counter -5, Rv3671c inh -11, Mtb betalactam 9, Mtb FBA inh 2, RecA intein inh 50* and GFP chromo cs 3.9*.
For CCN(c1ccccc1)S(=O)(=O)c1ccc(NC(=O)c2nc(S(C)(=O)=O)ncc2Cl)cc1 the results were Mtb UGM inh 2, GDH-TPI counter 10, Rv3671c inh -125, Mtb betalactam -1, Mtb FBA inh 4 and RecA intein inh 3.
O=C(CCCN1C(=O)NC2(CCCC2)C1=O)Nc1cccc(S(=O)(=O)N2CCOCC2)c1 was read as GDH-TPI counter 6 and Mtb FBA inh 4.
Screening Nc1ccc2nc(Cc3ccccc3)[nH]c2c1 returned Mtb UGM inh 2, GDH-TPI counter 6, Rv3671c inh -16, Mtb betalactam -1, Mtb FBA inh 1, RecA intein inh 30* and GFP chromo cs >38.
For c1cc2cn[nH]c2cc1NC1CCCCCC1 the results were Mtb UGM inh 1, GDH-TPI counter 21, Rv3671c inh -23, Mtb betalactam 12, Mtb FBA inh 14, RecA intein inh 89* and GFP chromo cs 16*.
Screening CC(=O)c1cccc(CN2CCC(CO)(CCOc3ccccc3)CC2)c1 returned Mtb UGM inh 3, GDH-TPI counter -1, Rv3671c inh -2, Mtb betalactam 4, Mtb FBA inh 0 and RecA intein inh 1.
Screening Cc1ccc(-c2csc(N3C(=N)SCC3=O)n2)cc1 returned Mtb UGM inh -1, Rv3671c inh -4, Mtb betalactam -4 and RecA intein inh -8.
For CCOc1cc(C=O)ccc1OCCn1c([N+](=O)[O-])cnc1C the results were Mtb UGM inh -1, GDH-TPI counter 14, Rv3671c inh 4, Mtb betalactam 8, Mtb FBA inh 0 and RecA intein inh 0.
For COC(=O)c1ccccc1NC(=O)/C=C/C(=O)O the results were Mtb UGM inh 1, GDH-TPI counter 5, Rv3671c inh 8, Mtb betalactam 1, Mtb FBA inh 7 and RecA intein inh 0.
For CCc1nn(C(C)C(=O)NCc2cccc(Cl)c2)c(=O)c2cc3occc3n12 (stereo unspecified) the results were Mtb UGM inh 0, GDH-TPI counter 6, Rv3671c inh 3, Mtb betalactam -3, Mtb FBA inh 1 and RecA intein inh 0.
`O=C(OCn1ncc(Cl)c(Cl)c1=O)c1ccc(C(F)(F)F)cc1` gave GDH-TPI counter 3, Mtb FBA inh -1, RecA intein inh 80* and GFP chromo cs 1.4*.
Screening CCOC(=O)c1nnn(-c2nonc2-n2cccc2)c1CCl returned Mtb UGM inh -1, GDH-TPI counter 5, Rv3671c inh 3, Mtb betalactam 88, Mtb FBA inh 6, RecA intein inh 70* and GFP chromo cs 12*.
For Cc1cccc(CS(=O)(=O)c2ncc(Cl)c(C(=O)Nc3c(C)cccc3C)n2)c1 the results were Mtb UGM inh -3, GDH-TPI counter 1, Rv3671c inh -5, Mtb betalactam 3, Mtb FBA inh 6, RecA intein inh 46* and GFP chromo cs 9.9*.
For N#CC1=C(N)Oc2n[nH]c(-c3cccs3)c2C1c1ccsc1 (stereo unspecified) the results were Mtb UGM inh -1, GDH-TPI counter 7, Rv3671c inh -21, Mtb betalactam -6, Mtb FBA inh -5, RecA intein inh 91* and GFP chromo cs 5.4*.
Screening N#Cc1ccccc1S(=O)(=O)N1CCC(C(=O)NCc2ccccc2CN2CCCC2)CC1 returned Mtb UGM inh -2, GDH-TPI counter 9, Rv3671c inh 8, Mtb betalactam -2 and Mtb FBA inh -1.
CC1(Cc2cc(Cl)ccc2C(F)(F)F)C(=O)Nc2ccc(OC(F)(F)F)cc21 (stereo unspecified) was read as GDH-TPI counter 7 and Mtb FBA inh -3.
Cc1cccc(C)c1NC(=O)c1nc(S(=O)(=O)Cc2ccccc2)ncc1Cl was read as Mtb UGM inh -2, GDH-TPI counter 3, Rv3671c inh 6, Mtb betalactam 14, Mtb FBA inh 1, RecA intein inh 36* and GFP chromo cs 17*.
`CCOc1ccccc1CN1CCNC(=O)C1CC(=O)NCCc1ccccn1` (stereo unspecified) gave Mtb UGM inh -1, GDH-TPI counter -4, Rv3671c inh -1, Mtb betalactam inconclusive, Mtb FBA inh 0 and RecA intein inh 3.
`O=C(Cn1ccc2ccccc2c1=O)NCC(=O)N1CCN(c2ccccc2F)CC1` gave Mtb UGM inh -1, GDH-TPI counter 4, Rv3671c inh -3, Mtb betalactam 4, Mtb FBA inh 0 and RecA intein inh 3.
For CN(C)Cc1c(O)ccc2c(-c3ccccc3)cc(=O)oc12 the results were Mtb UGM inh -2, GDH-TPI counter 3, Rv3671c inh -1, Mtb betalactam 1, Mtb FBA inh 10 and RecA intein inh -38.
For Cc1cccn2c(=O)c3cc(C(=O)NCC(C)C)sc3nc12 the results were Mtb UGM inh 2, GDH-TPI counter 10, Rv3671c inh 1, Mtb betalactam 4, Mtb FBA inh 20 and RecA intein inh -40.
For CC(=O)c1c(C)nc2ccccc2c1N the results were Mtb UGM inh 0, GDH-TPI counter 16, Rv3671c inh 3, Mtb betalactam -2, Mtb FBA inh 0 and RecA intein inh 0.
O=C(Cc1cc(=O)[nH][nH]1)N/N=C/c1cccc(Cl)c1Cl was read as Mtb UGM inh -4, GDH-TPI counter 0, Rv3671c inh -7, Mtb betalactam -2, Mtb FBA inh 1, RecA intein inh 94* and GFP chromo cs 11*.
Cc1ccccc1CS(=O)(=O)c1ncc(Cl)c(C(=O)Nc2ccc(F)cc2)n1 was read as Mtb UGM inh 1, GDH-TPI counter 8, Rv3671c inh -16, Mtb betalactam 1, Mtb FBA inh 2, RecA intein inh 34* and GFP chromo cs 8.6*.
`COC(=O)[C@]1(Cc2ccccc2)N[C@H](CN(C)C(=O)Nc2ccc(Cl)cc2)[C@@H]2C(=O)N(Cc3ccccc3)C(=O)[C@@H]21` gave Mtb UGM inh -2, GDH-TPI counter 3, Rv3671c inh 0, Mtb betalactam 3 and Mtb FBA inh -1.
